Measured values published in PubChem BioAssay (Tox21).
Values joined by “and” are separate entries in the source; they are usually repeats but may differ in a detail not shown here. Equal values may be shown once. Results filed as inconclusive are left out. Where a call stands in place of a potency, no number is given. Where a structure was tested more than once in an assay, its records may differ in their call. Active and inactive are the calls of the source. Calls follow the shape of the dose curve; as a rule, active = well fitted curve in the direction sought with a large enough effect in the repeat runs; inconclusive = weak or mixed curves; inactive = no such curve, though single readings can be large; an effect the other way counts as inactive or inconclusive.

What was measured:
[1] = A CellTox Green Cytotoxicity Assay to monitor cytotoxicity in HEK293 cells - 40 hour (AID 1224871); also: nearly all actives have a fitted effect of over 45% in size; also: potency is read from the fitted curve at half-maximal effect
Procedure, shortened: (§1)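 Cytotoxicity was tracked continuously in HEK293 cells by a DNA-binding dye excluded from viable cells. Compounds were transferred in DMSO 5 h after seeding; fluorescence was recorded at intervals up to 40 h.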

[2] = qHTS RealTime-Glo MT Cell Viability Assay in HEK293 cells - 16 hour (AID 1224872); also: nearly all actives have a fitted effect of over 50% in size; also: potency is read from the fitted curve at half-maximal effect; as to activity change, negative = cytotoxicity: top concentration of the series differs between compounds
Procedure, shortened: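 Nonlytic real-time viability readout: viable cells convert prosubstrate to NanoLuc substrate, giving luminescence proportional to live cell number. HEK293, 600 cells/well, compound added after 5 h, continuous culture at 37 C.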

[3] = qHTS RealTime-Glo MT Cell Viability Assay in HepG2 cells - 8 hour (AID 1224873); also: nearly all actives have a fitted effect of over 55% in size; also: potency is read from the fitted curve at half-maximal effect
Procedure, shortened: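 HepG2 cells (600/well) mixed with RealTime-Glo MT reagent, settled 5 h at 37 C/5% CO2 before compound addition. Nonlytic NanoLuc luminescence from viable-cell prosubstrate reduction read repeatedly during 40 h treatment at 37 C.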

[4] = qHTS RealTime-Glo MT Cell Viability Assay in HEK293 cells - 40 hour (AID 1224874); details: RealTime-Glo luminescence; max response: stronger effect = lower value; also: nearly all actives have a fitted effect of over 50% in size; also: potency is read from the fitted curve at half-maximal effect
Procedure, shortened: (§2)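 Nonlytic bioluminescent viability monitoring. HEK293 at 600 cells/well with reagent; 5 h settle; compound transfer by pintool; plates held at 37 C and read at set time points.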

[5] = A CellTox Green Cytotoxicity Assay to monitor cytotoxicity in HEK293 cells - 24 hour (AID 1224875); also: nearly all actives have a fitted effect of over 45% in size; also: potency is read from the fitted curve at half-maximal effect; as to activity change: series mostly up to about 77 µM
Procedure, shortened: as §1

[6] = qHTS RealTime-Glo MT Cell Viability Assay in HepG2 cells - 32 hour (AID 1224877); also: nearly all actives have a fitted effect of over 55% in size; also: potency is read from the fitted curve at half-maximal effect
Procedure, shortened: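 Luminescence read-out: viable HepG2 cells reduce a prosubstrate to a NanoLuc substrate, giving a signal proportional to live cell number. Reads taken at 0, 8, 16, 24, 32 and 40 h of compound exposure at 37 C.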

[7] = A CellTox Green Cytotoxicity Assay to monitor cytotoxicity in HepG2 cells - 24 hour (AID 1224878); also: nearly all actives have a fitted effect of over 45% in size; also: potency is read from the fitted curve at half-maximal effect
Procedure, shortened: (§3)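 Real-time, homogeneous cytotoxicity readout: dead-cell DNA staining by CellTox Green in HepG2 monolayers, fluorescence measured at timed intervals up to 40 h of continuous compound exposure.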

[8] = A CellTox Green Cytotoxicity Assay to monitor cytotoxicity in HepG2 cells - 40 hour (AID 1224879); also: nearly all actives have a fitted effect of over 40% in size; also: potency is read from the fitted curve at half-maximal effect
Procedure, shortened: as §3

[9] = qHTS RealTime-Glo MT Cell Viability Assay in HEK293 cells - 0 hour (AID 1224880); also: top concentration of the series differs between compounds; nearly all actives have a fitted effect of over 45% in size
Procedure, shortened: as §2

[10] = A CellTox Green Cytotoxicity Assay to monitor cytotoxicity in HepG2 cells - 16 hour (AID 1224876); also: nearly all actives have a fitted effect of over 45% in size; also: potency is read from the fitted curve at half-maximal effect
Procedure, shortened: as §3

With OC[C@H]1O[C@H](O[C@H]2O[C@H](CO)[C@@H](O)[C@H](O)[C@H]2O)[C@H](O)[C@@H](O)[C@@H]1O the Potency [1] was “inactive”, the Potency [2] was “inactive” and the Potency [3] was “inactive”. The max response [4] was 25.1% (inactive), the Potency [5] was “inactive” and the Potency [6] was “inactive”. For the same molecule, the Potency [7] was “inactive”, the Potency [8] was “inactive” and the Potency [9] was “inactive”.

In the case of CC(C)(C)NSc1nc2ccccc2s1, the Potency [1] is reported as “inactive”, the Potency [2] is reported as “inactive” and the Potency [3] is reported as “inactive”. The max response [4] was 8.62% (inactive), the Potency [5] was “inactive” and the Potency [10] was “inactive”. The Potency [6] was “inactive”, the Potency [7] was “inactive” and the Potency [8] was “inactive”. For the same molecule, the Potency [9] was “inactive”.

With O=[N+]([O-])c1cccc(C(F)(F)F)c1 the Potency [1] was “inactive”, the Potency [2] was “inactive” and the Potency [3] was “inactive”. For the same molecule, the max response [4] was 7.87% (inactive), the Potency [5] was “inactive” and the Potency [6] was “inactive”. The Potency [7] was “inactive” and the Potency [8] was “inactive”.

For CCCC(=O)OC(C)(C)Cc1ccccc1, the Potency [1] was 24.5 µM (active), the Potency [2] was “inactive” and the Potency [3] was “inactive”. The max response [4] was -22.8% (inactive), the Potency [5] was “inactive” and the Potency [6] was “inactive”.

For ClCCl, the Potency [1] was “inactive”, the Potency [2] was “inactive” and the Potency [3] was “inactive”. The max response [4] was 10.5% (inactive), the Potency [5] was “inactive” and the Potency [10] was “inactive”. The Potency [6] was “inactive”, the Potency [7] was “inactive” and the Potency [8] was “inactive”. The Potency [9] was “inactive”.

In the case of Nc1ccc(NCCO)c([N+](=O)[O-])c1, the Potency [1] is reported as “inactive”, the Potency [2] is reported as “inactive” and the Potency [3] is reported as “inactive”. For the same molecule, the max response [4] was 0.226% (inactive), the Potency [5] was “inactive” and the Potency [10] was “inactive”. For the same molecule, the Potency [6] was “inactive”, the Potency [7] was “inactive” and the Potency [8] was “inactive”. The Potency [9] was “inactive”.

In the case of Cc1cccc(C(=O)O)c1O, the Potency [1] is reported as “inactive”, the Potency [2] is reported as “inactive” and the Potency [3] is reported as “inactive”. For the same molecule, the max response [4] was 6.77% (inactive), the Potency [5] was “inactive” and the Potency [6] was “inactive”. The Potency [7] was “inactive”, the Potency [8] was “inactive” and the Potency [9] was “inactive”.

With Cc1ccc(N/N=c2\c(=O)cc/c(=N\Nc3ccc(S(=O)(=O)O)cc3)c2=O)c(C)c1 the Potency [1] was “inactive”, the Potency [2] was “inactive” and the Potency [3] was “inactive”. The max response [4] was 1.45% (inactive), the Potency [5] was “inactive” and the Potency [10] was “inactive”. The Potency [6] was “inactive”, the Potency [7] was “inactive” and the Potency [8] was “inactive”. The Potency [9] was “inactive”.

In the case of CCc1cccc(CC)c1NC(=O)CN(CC(=O)O)CC(=O)O, the Potency [1] is reported as “inactive”, the Potency [2] is reported as “inactive” and the Potency [3] is reported as “inactive”. For the same molecule, the max response [4] was 1.69% (inactive), the Potency [5] was “inactive” and the Potency [10] was “inactive”. The Potency [6] was “inactive”, the Potency [7] was “inactive” and the Potency [8] was “inactive”. For the same molecule, the Potency [9] was “inactive”.

For Nc1nc(N)nc(-c2cc(Cl)ccc2Cl)n1, the Potency [1] was “inactive”, the Potency [2] was “inactive” and the Potency [3] was “inactive”. The max response [4] was 3.58% (inactive), the Potency [5] was “inactive” and the Potency [6] was “inactive”. For the same molecule, the Potency [7] was “inactive”, the Potency [8] was “inactive” and the Potency [9] was “inactive”.

With CC(C)(C)CC(C)(C)c1ccc(Nc2ccc(C(C)(C)CC(C)(C)C)cc2)cc1 the cytotoxicity increase [1] was 0.599% [at 6.97 µM] (inactive), the activity change, negative = cytotoxicity [2] was -0.589% [at 6.97 µM] (inactive) and the viability change, negative = cytotoxic [3] was 4.91% [at 6.97 µM] (inactive). For the same molecule, the max response [4] was 9% (inactive), the activity change [5] was 4.29% [at 6.97 µM, stronger effect = higher value] (inactive) and the cytotoxicity increase [10] was -0.431% [at 6.97 µM] (inactive). For the same molecule, the activity change, negative = cytotoxic [6] was 0.186% [at 6.97 µM] (inactive), the cytotoxicity [7] was 4.45% [at 6.97 µM] (inactive) and the cytotoxicity increase [8] was 2.12% [at 6.97 µM] (inactive). The activity change, negative = cytotoxicity [9] was -8.12% [at 6.97 µM] (inactive).

In the case of CCCCNS(=O)(=O)c1ccc(C)cc1, the Potency [1] is reported as “inactive”, the Potency [2] is reported as “inactive” and the Potency [3] is reported as “inactive”. For the same molecule, the max response [4] was -16.6% (inactive), the Potency [5] was “inactive” and the Potency [10] was “inactive”. The Potency [6] was “inactive”, the Potency [7] was 6.16 µM (active) and the Potency [9] was “inactive”.

In the case of CCCCCCCC, the Potency [1] is reported as “inactive”, the Potency [2] is reported as “inactive” and the Potency [3] is reported as “inactive”. For the same molecule, the max response [4] was -2.45% (inactive), the Potency [5] was “inactive” and the Potency [10] was “inactive”. For the same molecule, the Potency [6] was “inactive”, the Potency [7] was “inactive” and the Potency [8] was “inactive”. For the same molecule, the Potency [9] was “inactive”.

For CCC(COC(=O)CCS)(COC(=O)CCS)COC(=O)CCS, the Potency [1] was “inactive”, the Potency [2] was “inactive” and the Potency [3] was “inactive”. For the same molecule, the max response [4] was 0.669% (inactive), the Potency [5] was “inactive” and the Potency [6] was “inactive”. For the same molecule, the Potency [7] was “inactive”, the Potency [8] was “inactive” and the Potency [9] was “inactive”.

With CCO[Si](OCC)(OCC)OCC the Potency [1] was “inactive”, the Potency [2] was “inactive” and the Potency [3] was “inactive”. For the same molecule, the max response [4] was 3.28% (inactive), the Potency [5] was “inactive” and the Potency [10] was “inactive”. For the same molecule, the Potency [6] was “inactive”, the Potency [7] was “inactive” and the Potency [8] was “inactive”. For the same molecule, the Potency [9] was “inactive”.

For CCCCCCCCCCCCCC[N+](C)(C)Cc1ccccc1, the Potency [1] was 24.9 µM (active) and 19 µM (active) and 15.8 mM (active), the Potency [2] was 19.8 µM (active) and 9.52 µM (active) and 12.6 mM (active) and the Potency [3] was 55.8 µM (active) and 21.3 µM (active). For the same molecule, the Potency [4] was 3.14 µM (active) and 3.01 µM (active) and 1.58 mM (active), the Potency [5] was 39.5 µM (active) and 21.3 µM (active) and 17.8 mM (active) and the Potency [10] was 49.7 µM (active) and 23.9 µM (active) and 17.8 mM (active). The Potency [6] was 24.9 µM (active) and 13.4 µM (active), the Potency [7] was 39.5 µM (active) and 16.9 µM (active) and 17.8 mM (active) and the Potency [8] was 22.2 µM (active) and 15.1 µM (active) and 14.1 mM (active). For the same molecule, the Potency [9] was “inactive”.

For Oc1c(I)cc(Cl)c2cccnc12, the Potency [1] was 12.3 µM (active) and inactive, the Potency [2] was “inactive” and the Potency [3] was “inactive”. The Potency [4] was 24.5 µM (active), the Potency [5] was “inactive” and the Potency [10] was “inactive”. The Potency [6] was “inactive”, the Potency [7] was “inactive” and the Potency [8] was 34.6 µM (active) and 5.35 µM (active). For the same molecule, the Potency [9] was “inactive”.

With CCCCOC(=O)CC the Potency [1] was “inactive”, the Potency [2] was “inactive” and the Potency [3] was “inactive”. The max response [4] was 2.07% (inactive), the Potency [5] was “inactive” and the Potency [6] was “inactive”. For the same molecule, the Potency [9] was “inactive”.

For CCCCN(CCCC)CC(O)c1cc(Cl)cc2c1-c1ccc(Cl)cc1/C2=C/c1ccc(Cl)cc1 (configuration not stated), the Potency [1] was “inactive”, the Potency [2] was “inactive” and the max response [4] was -17.2% (inactive). The Potency [5] was “inactive”, the Potency [10] was 21.3 µM (active) and the Potency [7] was 23.9 µM (active). For the same molecule, the Potency [8] was 23.9 µM (active) and the Potency [9] was “inactive”.

For C=CC(=O)Nc1cc2c(Nc3ccc(F)c(Cl)c3)ncnc2cc1OCCCN1CCOCC1, the Potency [1] was 10.7 µM (active), the Potency [2] was 10.7 µM (active) and the Potency [4] was 9.52 µM (active). For the same molecule, the Potency [5] was 19 µM (active), the Potency [6] was 9.52 µM (active) and the Potency [7] was 10.7 µM (active). For the same molecule, the Potency [8] was 6.01 µM (active).

In the case of CC[C@H](C)COC(=O)/C=C/c1ccc(N=Cc2ccc(OC)cc2)cc1, the Potency [1] is reported as 48.9 µM (active), the Potency [2] is reported as 21.8 µM (active) and the Potency [3] is reported as “inactive”. For the same molecule, the Potency [4] was 21.8 µM (active), the Potency [10] was “inactive” and the Potency [6] was “inactive”.
